Unmarked numbers belong to inactive results.
Columns and labels:
Experiment in all cases: log2 ratio of Biotin-Ahx-Ub-VS probe labelling (fragment/DMSO); higher = less target engagement (more negative = stronger competition), active = hit call of the paper (q ≤ 0.05, log2 ratio ≤ -1)
Details in all cases: compound concentration: 200 uM; treatment time: 3 h
[1] = molecular target: T1, OTUD6B (UniProt Q8N6M0)
T1 sequence (whole entry): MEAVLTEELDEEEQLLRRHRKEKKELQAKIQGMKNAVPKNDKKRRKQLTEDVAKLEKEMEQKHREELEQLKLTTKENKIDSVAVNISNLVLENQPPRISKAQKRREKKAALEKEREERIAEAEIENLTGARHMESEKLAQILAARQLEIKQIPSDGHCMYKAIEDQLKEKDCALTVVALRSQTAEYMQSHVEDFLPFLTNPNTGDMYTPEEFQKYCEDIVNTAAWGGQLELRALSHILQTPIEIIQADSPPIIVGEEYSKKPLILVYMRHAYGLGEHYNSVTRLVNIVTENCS
Method in brief: (§1)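 HEK293T lysate (495 µg per sample, in Tris/CHAPS/IGEPAL buffer with protease inhibitors) was exposed in triplicate for 3 h to fragment at 200 µM or to vehicle, then to Biotin-Ahx-Ub-VS at 0.5 µM final for 1 h. Labelled DUBs were enriched on NeutrAvidin, digested with LysC and trypsin, and analysed by diaPASEF LC-MS/MS. Spectronaut label-free quantities were normalised to the global median, and values are average log2 ratios of fragment over vehicle from an unpaired t-test. Only proteins with ≥2 unique peptides were used.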

[2] = molecular target: T2, OTUD7B (UniProt Q6GQQ9)
T2 sequence (whole entry): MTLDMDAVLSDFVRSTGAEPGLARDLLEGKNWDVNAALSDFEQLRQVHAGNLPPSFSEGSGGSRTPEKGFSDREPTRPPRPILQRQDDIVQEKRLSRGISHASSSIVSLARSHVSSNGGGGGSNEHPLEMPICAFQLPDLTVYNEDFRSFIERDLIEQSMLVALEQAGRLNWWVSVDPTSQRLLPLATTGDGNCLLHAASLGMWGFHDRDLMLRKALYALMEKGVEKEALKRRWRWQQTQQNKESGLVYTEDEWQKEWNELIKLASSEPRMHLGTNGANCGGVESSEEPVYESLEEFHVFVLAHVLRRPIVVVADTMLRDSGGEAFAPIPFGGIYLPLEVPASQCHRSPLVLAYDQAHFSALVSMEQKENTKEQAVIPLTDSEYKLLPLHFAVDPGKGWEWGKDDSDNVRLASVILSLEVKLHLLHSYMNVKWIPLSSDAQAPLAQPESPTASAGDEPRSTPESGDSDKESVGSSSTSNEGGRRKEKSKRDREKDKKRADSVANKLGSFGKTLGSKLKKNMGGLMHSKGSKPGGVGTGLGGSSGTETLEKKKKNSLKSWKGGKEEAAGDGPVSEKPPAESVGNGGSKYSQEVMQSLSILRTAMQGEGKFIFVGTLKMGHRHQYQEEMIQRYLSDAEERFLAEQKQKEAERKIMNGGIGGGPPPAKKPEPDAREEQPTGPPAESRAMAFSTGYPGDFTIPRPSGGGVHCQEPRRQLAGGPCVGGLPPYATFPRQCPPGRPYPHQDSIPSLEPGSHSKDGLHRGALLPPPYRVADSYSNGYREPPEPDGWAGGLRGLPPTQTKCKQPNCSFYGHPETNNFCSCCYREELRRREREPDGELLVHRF
Method in brief: as §1

[3] = molecular target: PRPF8 (UniProt Q6P2Q9)
Method in brief: as §1

[4] = molecular target: T3, PSMD7 (UniProt P51665)
T3 sequence (whole entry): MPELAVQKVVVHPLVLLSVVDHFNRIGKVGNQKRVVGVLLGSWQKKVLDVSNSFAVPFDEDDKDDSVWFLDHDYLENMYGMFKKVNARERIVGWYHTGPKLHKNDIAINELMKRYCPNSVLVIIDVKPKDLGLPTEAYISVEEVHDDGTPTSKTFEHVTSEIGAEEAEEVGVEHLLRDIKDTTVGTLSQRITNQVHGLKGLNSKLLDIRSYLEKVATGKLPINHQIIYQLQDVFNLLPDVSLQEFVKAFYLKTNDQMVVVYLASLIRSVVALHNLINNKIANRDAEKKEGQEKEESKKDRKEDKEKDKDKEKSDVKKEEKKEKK
Method in brief: as §1

[5] = molecular target: UCHL1 (UniProt P09936)
Chain of UCHL1 (P09936 whole entry, looked up): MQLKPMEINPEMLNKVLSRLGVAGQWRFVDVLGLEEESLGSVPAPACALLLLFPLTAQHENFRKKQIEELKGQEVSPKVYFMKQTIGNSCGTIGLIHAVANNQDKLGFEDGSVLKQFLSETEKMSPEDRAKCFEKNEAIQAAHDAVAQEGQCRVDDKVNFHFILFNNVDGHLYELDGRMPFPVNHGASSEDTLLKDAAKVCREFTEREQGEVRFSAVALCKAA
Method in brief: as §1

[6] = molecular target: T4, UCHL3 (UniProt P15374)
T4 sequence (whole entry): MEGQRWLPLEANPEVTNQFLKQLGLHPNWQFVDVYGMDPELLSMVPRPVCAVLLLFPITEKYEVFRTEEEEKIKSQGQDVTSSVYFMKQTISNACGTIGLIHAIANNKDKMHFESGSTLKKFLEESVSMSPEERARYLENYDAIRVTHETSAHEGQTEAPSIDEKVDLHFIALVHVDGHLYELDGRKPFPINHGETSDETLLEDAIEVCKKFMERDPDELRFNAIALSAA
Method in brief: as §1

[7] = molecular target: T5, UCHL5 (UniProt Q9Y5K5)
T5 sequence (whole entry): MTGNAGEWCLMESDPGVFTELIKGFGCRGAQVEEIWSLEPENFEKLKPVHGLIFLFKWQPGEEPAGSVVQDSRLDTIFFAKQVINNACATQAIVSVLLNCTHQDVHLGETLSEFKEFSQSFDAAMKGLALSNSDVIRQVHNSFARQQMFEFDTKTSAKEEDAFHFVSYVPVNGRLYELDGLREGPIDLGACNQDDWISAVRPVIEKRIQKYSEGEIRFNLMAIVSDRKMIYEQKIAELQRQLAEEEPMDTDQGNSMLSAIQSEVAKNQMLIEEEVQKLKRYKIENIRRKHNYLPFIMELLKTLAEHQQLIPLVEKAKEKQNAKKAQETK
Method in brief: as §1

[8] = molecular target: USP10 (UniProt Q14694)
Chain of USP10 (Q14694 whole entry): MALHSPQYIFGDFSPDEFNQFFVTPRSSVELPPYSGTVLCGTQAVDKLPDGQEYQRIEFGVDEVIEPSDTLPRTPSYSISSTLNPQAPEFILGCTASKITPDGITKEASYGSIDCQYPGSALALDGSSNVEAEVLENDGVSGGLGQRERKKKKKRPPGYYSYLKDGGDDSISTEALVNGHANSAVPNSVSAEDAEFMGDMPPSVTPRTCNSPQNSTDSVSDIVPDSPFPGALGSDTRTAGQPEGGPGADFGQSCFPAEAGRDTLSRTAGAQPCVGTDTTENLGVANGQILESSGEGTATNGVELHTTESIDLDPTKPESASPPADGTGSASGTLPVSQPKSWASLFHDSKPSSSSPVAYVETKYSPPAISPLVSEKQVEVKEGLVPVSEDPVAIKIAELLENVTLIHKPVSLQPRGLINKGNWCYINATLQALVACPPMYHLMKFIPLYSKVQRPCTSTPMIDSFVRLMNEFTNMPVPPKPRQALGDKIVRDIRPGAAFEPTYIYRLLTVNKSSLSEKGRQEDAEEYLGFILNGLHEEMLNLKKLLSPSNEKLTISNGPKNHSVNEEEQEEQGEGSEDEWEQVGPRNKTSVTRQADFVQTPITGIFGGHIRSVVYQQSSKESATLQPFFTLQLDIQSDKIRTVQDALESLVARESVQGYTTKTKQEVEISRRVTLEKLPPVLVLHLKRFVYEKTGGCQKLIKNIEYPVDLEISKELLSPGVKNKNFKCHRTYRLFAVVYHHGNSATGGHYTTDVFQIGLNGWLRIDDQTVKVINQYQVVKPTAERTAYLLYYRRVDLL
Method in brief: as §1

[9] = molecular target: T6, USP15 (UniProt Q9Y4E8)
T6 sequence (whole entry): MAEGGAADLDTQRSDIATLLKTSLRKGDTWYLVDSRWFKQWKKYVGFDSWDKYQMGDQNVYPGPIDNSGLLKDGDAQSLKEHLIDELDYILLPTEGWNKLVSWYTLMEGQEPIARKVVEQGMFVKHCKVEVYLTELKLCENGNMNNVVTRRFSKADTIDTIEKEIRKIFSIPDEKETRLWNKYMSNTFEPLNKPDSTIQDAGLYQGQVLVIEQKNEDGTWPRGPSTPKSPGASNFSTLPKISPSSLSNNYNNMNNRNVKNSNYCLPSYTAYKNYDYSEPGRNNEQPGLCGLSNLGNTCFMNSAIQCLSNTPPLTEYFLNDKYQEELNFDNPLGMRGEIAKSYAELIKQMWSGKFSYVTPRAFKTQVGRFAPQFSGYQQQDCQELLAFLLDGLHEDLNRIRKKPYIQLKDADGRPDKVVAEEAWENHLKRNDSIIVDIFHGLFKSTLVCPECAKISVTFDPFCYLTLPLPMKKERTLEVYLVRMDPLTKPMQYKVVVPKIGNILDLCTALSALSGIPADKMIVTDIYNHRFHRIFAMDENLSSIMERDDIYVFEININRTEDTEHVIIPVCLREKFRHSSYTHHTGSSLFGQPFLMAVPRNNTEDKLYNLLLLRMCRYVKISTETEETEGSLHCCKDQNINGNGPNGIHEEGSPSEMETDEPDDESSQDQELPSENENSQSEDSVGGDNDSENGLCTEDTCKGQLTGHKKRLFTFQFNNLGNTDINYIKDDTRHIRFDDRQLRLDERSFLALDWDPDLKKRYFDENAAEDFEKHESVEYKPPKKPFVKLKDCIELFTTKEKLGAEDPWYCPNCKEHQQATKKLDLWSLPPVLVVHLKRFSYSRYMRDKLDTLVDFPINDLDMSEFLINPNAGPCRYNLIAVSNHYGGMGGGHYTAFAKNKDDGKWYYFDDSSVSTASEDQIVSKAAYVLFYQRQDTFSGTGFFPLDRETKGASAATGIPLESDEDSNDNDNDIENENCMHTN
Method in brief: as §1

[10] = molecular target: USP16 (UniProt Q9Y5T5)
Chain of USP16 (Q9Y5T5 whole entry, looked up): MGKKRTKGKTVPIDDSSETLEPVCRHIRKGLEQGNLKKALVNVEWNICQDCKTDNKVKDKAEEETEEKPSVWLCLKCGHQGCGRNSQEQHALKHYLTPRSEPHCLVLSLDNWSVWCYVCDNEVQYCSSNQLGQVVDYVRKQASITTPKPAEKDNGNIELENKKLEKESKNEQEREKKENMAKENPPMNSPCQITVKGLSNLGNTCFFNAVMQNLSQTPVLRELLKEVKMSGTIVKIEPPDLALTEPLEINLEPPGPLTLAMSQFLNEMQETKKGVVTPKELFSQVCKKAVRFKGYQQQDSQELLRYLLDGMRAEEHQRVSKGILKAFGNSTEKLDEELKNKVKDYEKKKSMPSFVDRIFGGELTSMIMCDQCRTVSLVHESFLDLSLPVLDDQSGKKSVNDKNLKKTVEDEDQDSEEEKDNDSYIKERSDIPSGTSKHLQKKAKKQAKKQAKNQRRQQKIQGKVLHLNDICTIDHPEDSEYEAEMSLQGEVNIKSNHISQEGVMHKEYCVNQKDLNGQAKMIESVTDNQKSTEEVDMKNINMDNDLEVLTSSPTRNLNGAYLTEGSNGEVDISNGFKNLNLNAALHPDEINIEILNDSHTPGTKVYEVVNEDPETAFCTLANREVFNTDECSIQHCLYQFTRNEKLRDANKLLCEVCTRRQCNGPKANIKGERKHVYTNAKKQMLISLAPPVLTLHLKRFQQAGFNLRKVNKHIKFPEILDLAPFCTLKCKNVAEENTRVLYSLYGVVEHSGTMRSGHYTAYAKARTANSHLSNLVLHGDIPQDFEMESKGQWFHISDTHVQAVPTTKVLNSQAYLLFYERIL
Method in brief: as §1

## COCC1C=CCCN1C(=O)CCl (stereo not given)
[1]
  log2 ratio of Biotin-Ahx-Ub-VS probe labelling: -0.121
[2]
  log2 ratio of Biotin-Ahx-Ub-VS probe labelling: -0.466
[3]
  log2 ratio of Biotin-Ahx-Ub-VS probe labelling: -0.181
[4]
  log2 ratio of Biotin-Ahx-Ub-VS probe labelling: -0.134
[5]
  log2 ratio of Biotin-Ahx-Ub-VS probe labelling: -1.94 (active)
[6]
  log2 ratio of Biotin-Ahx-Ub-VS probe labelling: -0.0426
[7]
  log2 ratio of Biotin-Ahx-Ub-VS probe labelling: -0.167
[8]
  log2 ratio of Biotin-Ahx-Ub-VS probe labelling: -0.0693
[9]
  log2 ratio of Biotin-Ahx-Ub-VS probe labelling: -0.145
[10]
  log2 ratio of Biotin-Ahx-Ub-VS probe labelling: -0.0544
